Screening results deposited in PubChem by NMMLSC.
Hits are enriched below; roughly 1.2% of the tested compounds scored in any of these assays.
RGS4-Gao reg: modulators of RGS4 binding to Galphao, primary screen, biochemical, multiplexed bead flow cytometry; Guanine nucleotide-binding protein G(o) subunit alpha (Homo sapiens), P09471; actives lie on both sides; binding response (% of control), % at 10 µM; 0.33% of 220,000 active; AID 1415, 2008; in the data active = binding response below about 49% or above about 150%; inactive = in between;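 also: fluorescent Galphao activated with aluminum fluoride binding bead-coupled RGS4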
Target sequence (P09471 whole entry, looked up): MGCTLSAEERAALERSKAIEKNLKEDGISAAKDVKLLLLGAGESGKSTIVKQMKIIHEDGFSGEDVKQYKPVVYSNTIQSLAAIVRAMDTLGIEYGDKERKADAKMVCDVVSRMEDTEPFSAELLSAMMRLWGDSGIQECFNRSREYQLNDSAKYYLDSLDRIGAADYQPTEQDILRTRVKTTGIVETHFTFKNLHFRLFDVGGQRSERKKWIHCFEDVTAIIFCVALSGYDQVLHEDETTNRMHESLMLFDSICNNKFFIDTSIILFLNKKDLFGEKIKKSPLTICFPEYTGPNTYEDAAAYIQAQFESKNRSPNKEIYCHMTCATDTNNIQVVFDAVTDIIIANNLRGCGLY
RGS8-Gao reg: RGS8-Galphao binding modulators, primary screen, biochemical, multiplexed bead flow cytometry; Guanine nucleotide-binding protein G(o) subunit alpha (Homo sapiens), P09471; actives lie on both sides; response (percent of control binding), % at 10 µM; 0.34% of 220,000 active; in the data active = response below about 60% or above about 140%; inactive = in between;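 also: Galphao activated as the GDP aluminium fluoride complex binding bead-coupled RGS8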
GSH bead fluor: compound fluorescence on glutathione beads, profiling panel, artefact control, biophysical, 488/530 nm, flow cytometry | GSH beads flow cytometry, compound fluorescence 488/530 nm; active compounds read high | fluorescence (KMESF) at 10 µM | 0.25% of 190,000 active | AID 1776, 2009; in the data active = fluorescence above about 89;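 also: glutathione beads carrying GST-tagged Bcl family fusion proteins plus one bare bead set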
RGS16-Gao: modulators of RGS16 binding to Galphao, primary screen, biochemical, human proteins, multiplexed bead flow cytometry; Regulator of G-protein signaling 16 (Homo sapiens) + Guanine nucleotide-binding protein …; bead-based flow cytometry RGS16-Galphao binding, fluorescence; actives lie on both sides; binding response (% of control), % at 10 µM; 0.38% of 220,000 active; call rule not given here;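 also: Galphao activated by GDP with aluminum fluoride before binding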
Target sequence (O15492 whole entry, looked up): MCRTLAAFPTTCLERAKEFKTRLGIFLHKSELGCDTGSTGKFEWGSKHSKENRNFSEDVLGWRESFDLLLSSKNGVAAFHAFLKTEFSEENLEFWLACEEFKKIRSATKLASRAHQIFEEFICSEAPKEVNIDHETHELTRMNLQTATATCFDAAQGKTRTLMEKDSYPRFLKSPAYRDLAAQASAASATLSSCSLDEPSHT
Target sequence (P09471 whole entry, looked up): as the sequence (P09471 whole entry, looked up) above
Avidin fluor: green autofluorescence of compounds with avidin beads – biophysical, 488/530 nm, flow cytometry, artefact control, profiling panel | compound fluorescence 488/530 nm; active compounds read high | fluorescence (KMESF) at 10 µM | 0.38% of 220,000 active | AID 1775, 2009; in the data active = fluorescence above about 47
RGS7-Gao reg: RGS7-Galphao binding modulators, primary screen, biochemical, multiplexed bead flow cytometry; actives lie on both sides; binding response (% of control), % at 10 µM; 0.35% of 220,000 active; in the data active = binding response below about 49% or above about 150%; inconclusive = no clear call, values can overlap the other calls; inactive = in between;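 also: fluorescent Galphao held in activated GDP-AlF4 state binding bead-coupled RGS7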
Hits are given with their value; – = inactive; ? = inconclusive; · = no result shown; [ ] = another dose, or the depositor's remark.

SMILES	RGS4-Gao reg	RGS8-Gao reg	GSH bead fluor	RGS16-Gao	Avidin fluor	RGS7-Gao reg
COc1cc(-c2nnc(-c3cc(OC)c(OC)c(OC)c3)o2)cc(OC)c1OC	–	–	102	–	–	–
CCN(CC)CCNC(=O)c1ccccc1C(=O)c1ncc[nH]1	–	–	–	–	107	–
O=c1oc2cc(O)ccc2cc1-c1nc2c(s1)CCc1ccccc1-2	–	–	159	–	–	–
Cn1ncc2c(=O)n(CC(=O)NC34CC5CC(CC(C5)C3)C4)cnc21	–	–	–	–	84	–
CCn1c(SCC(=O)N2CC(=O)Nc3ccccc32)nnc1-c1ccoc1C	–	–	260	–	–	–
CSc1nc2ccc(S(=O)(=O)N3CCOCC3)cc2s1	–	–	–	–	–	–
CC1(C)CC(=O)C(C=NCCN2CCN(C(=O)CCl)CC2)=C(O)C1	–	–	·	–	–	?
O=C(Nc1ccc(F)cc1)NC1(C(=O)NCc2cccs2)CCCCC1	–	–	–	–	–	–
CC1(C)Cc2c(C#N)c(SCC(=O)c3ccccc3)nc(N3CCOCC3)c2CS1	–	–	–	–	49	–
CCOC(=O)c1ccc(NC(=O)c2ccc(CN3CCOCC3)cc2)cc1	–	–	–	–	–	–
CCn1c(/C=C/N(C(C)=O)c2ccccc2)[n+](CC)c2ccc(Cl)cc21	–	–	–	–	–	–
O=S1(=O)N=C(N=Nc2c(O)[nH]c3ccccc23)c2ccccc21	12.5	16.9	–	4.8	–	11.8
CCOCCCNC(=O)c1ccc(N2CCOCC2)c(NS(=O)(=O)c2ccc(OC)cc2)c1	–	–	–	–	–	–
CNC(=O)c1c(C)nn(-c2ccc(F)c(Cl)c2)c1-c1cc(C)on1	–	–	·	–	–	?
CCn1c(SCC(=O)C(C)(C)C)nnc1-c1cnccn1	–	–	95	–	–	–
N/C(=N\OC(=O)c1ccc(Cl)cc1)c1ccc(Cl)cc1	–	–	–	–	–	–
CC(C)Cn1c(=O)c2c(nc3n2CCCN3CCc2ccccc2)n(C)c1=O	–	–	257	–	–	–
O=c1oc2ccccc2c(N2CCCCC2)c1[N+](=O)[O-]	–	–	–	–	–	–
O=C(NC1CCCC1)C1C2C=CC(C2)C1C(=O)N1CCOCC1 (centres undefined)	–	–	272	–	–	–
CCOCCCNC(=O)CSc1ccccc1	–	–	–	–	51	–
COC(C(=O)Nc1cccc([N+](=O)[O-])c1)c1ccccc1 (centres undefined)	–	–	–	–	–	–
O=C(CSc1nc2ccc([N+](=O)[O-])cc2[nH]1)NCCc1ccccc1	–	–	–	–	61	–
N=c1c2c(-c3ccccc3)c(-c3ccccc3)n(Cc3ccco3)c2ncn1Cc1ccccc1	–	–	–	–	–	–
Cc1ccc(-c2ccc(=O)n(CC(=O)NCc3ccc(F)cc3)n2)cc1	–	–	–	–	–	–
CC1CN/C(=C\C(=O)c2ccc(Cl)cc2)C(=O)N1 (centres undefined)	–	–	–	–	–	–
SMILES	RGS4-Gao reg	RGS8-Gao reg	GSH bead fluor	RGS16-Gao	Avidin fluor	RGS7-Gao reg
OCC#CCSc1nnc(-c2ccncc2)o1	–	–	251	–	–	–
C1=C(c2ccccc2)Nc2ccccc2N=C1c1ccccc1	–	–	–	–	–	–
Cc1ccccc1-n1c(=O)c(C#N)cc2c(=O)n3ccccc3nc21	–	–	–	–	–	–
CCc1ccc2c(c1)c1nc(C)sc1n2CC(=O)OC	–	–	–	–	51	–
O=C(CN1CCCc2ccccc21)N/N=C/c1c(O)ccc2ccccc12	–	–	–	–	–	–
Cc1occc1-c1nnc(SCC(=O)N2CC(=O)Nc3ccccc32)n1CC(C)C	–	–	–	–	·	–
Cc1sc2nc(CN(C(=O)NC3CCCCC3)C3CCCC3)[nH]c(=O)c2c1C	–	–	–	–	56	–
CC(C)CCn1c(Sc2nc3ccccc3o2)nc2c1c(=O)[nH]c(=O)n2C	–	–	–	–	–	–
CCc1c(-c2ccccc2)[n+](=O)c2c(n1[O-])CCC2	–	–	·	–	–	?
O=C(COC(=O)Cc1cccc(C(F)(F)F)c1)Nc1ccc2c(c1)OCCO2	–	–	–	–	–	–
COC(=O)c1ccccc1NC(=O)c1cnn2c(C)cc(C)nc12	–	–	–	–	–	–
Cc1ccc(C2(c3noc(CN4CCC(c5ccncc5)CC4)n3)CCCC2)cc1	–	–	–	–	–	–
COc1cc(C(=O)NCCc2ccc3c(c2)OCCO3)ccc1OCC(=O)N1CCOCC1	–	–	–	–	68	–
CN(C)S(=O)(=O)c1cccc(NC(=S)N2CCc3ccccc32)c1	–	–	–	–	154	?
O=C1/C(=C/c2cccnc2)SC(=S)N1c1ccc(O)cc1	–	–	·	–	–	?
COc1ccc(C(=O)COC(=O)CCc2nc3ccccc3[nH]c2=O)cc1Br	–	–	–	–	–	?
O=C(NNS(=O)(=O)c1ccccc1)C1CC(c2cccnc2)=NO1 (centres undefined)	–	–	–	–	–	?
CC1(C)Cc2c(sc3nnn(CC(=O)Nc4ccccc4)c(=O)c23)CO1	–	–	·	–	92	?
O=C(Nc1cccnc1)c1ccc(Cl)c(S(=O)(=O)N2CCc3ccccc32)c1	–	–	–	–	62	–
CSc1nc2ccc(S(=O)(=O)N3CCCCC3)cc2s1	–	–	–	–	50	–
CCOC(=O)C1C(c2cccs2)NC(=O)N(C)C1(O)C(F)(F)F (centres undefined)	–	–	–	–	59	–
Oc1ccc(N=Cc2ccc(-c3cccs3)s2)cc1	–	–	–	–	47	–
Cc1ccc(C(=O)NCCc2nc3ccccc3[nH]2)cc1[N+](=O)[O-]	–	–	–	–	–	–
COc1ccc2c(c1)CCc1sc(NC(=O)c3ccco3)nc1-2	–	–	–	–	–	–
O=C(COC(=O)c1sc2ccccc2c1Cl)NCC1CCCCC1	–	–	–	–	–	–
O=C(NCc1ccco1)C(NS(=O)(=O)c1cccc2nsnc12)c1ccccc1 (centres undefined)	–	–	–	–	52	–
O=C1Nc2ncccc2OC1CCCl (centres undefined)	–	–	258	–	–	–
O=C(NCCN1CCOCC1)c1cc2sccc2n1Cc1ccc(Cl)cc1	–	–	–	–	52	–
Cc1ccc(-n2c(C)nn(Cc3ccc([N+](=O)[O-])cc3)c2=O)cc1	–	–	–	–	–	?
Nc1ccc([N+](=O)[O-])cc1C(=O)NNC(=O)c1ccco1	–	–	·	–	–	?
